The supplement of paper PMC3334620
Over roughly 33,000 sequences, “E-score (-0.5 to 0.5)” has its median near -0.017; the highest 2% begin near 0.3. For the sample, the highest values were picked, then their nearest neighbours and some sequences at random.

target: T1, Sut1 (UniProt P53032); assay: PBM E-score (8-mer binding enrichment) (E-score (-0.5 to 0.5)); higher = stronger / more preferred TF binding; conditions: protein concentration: 200 nM; construct: GST-full length
T1 sequence: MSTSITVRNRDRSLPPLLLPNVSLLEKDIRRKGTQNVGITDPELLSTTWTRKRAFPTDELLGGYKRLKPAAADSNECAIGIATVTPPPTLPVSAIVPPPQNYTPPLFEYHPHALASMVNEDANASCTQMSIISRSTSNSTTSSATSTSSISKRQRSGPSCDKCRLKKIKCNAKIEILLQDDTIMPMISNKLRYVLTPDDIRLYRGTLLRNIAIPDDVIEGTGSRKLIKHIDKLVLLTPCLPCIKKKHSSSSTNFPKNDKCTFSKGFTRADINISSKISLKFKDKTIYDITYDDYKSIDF
How it was run: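 Yeast transcription factors carrying a GST tag, as full-length proteins or DNA-binding domains, were produced by PURExpress in vitro transcription/translation. About 100-200 nM protein was applied to universal all-10-mer Agilent arrays, double-stranded by primer extension on fresh or once-stripped slides. Bound protein was detected with fluorescent anti-GST, and scans were normalised with masliner. The Universal PBM Analysis Suite gave each ungapped eight-base word, pooled with its reverse complement, an E-score, a modified Wilcoxon-Mann-Whitney statistic.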

Sequence | PBM E-score
CATCTGAA | 0.0794
TACTATAA | 0.306
CCTCCGCA | -0.205
CGCGGAGC | 0.26
ACGGACGA | 0.1
AAGAAGGA | 0.0609
CGATAAAA | 0.303
CACCGAAA | 0.137
GTCGGAGA | 0.325
ATCGCTAC | -0.0624
GGAGTAAA | 0.333
AAAAAACT | 0.198
ACCGGGAA | 0.145
CAGCTTGG | 0.0282
ATTAAAGA | 0.311
TTCATGAA | 0.00239
CCACACGG | -0.0635
CTCCTCCA | -0.147
ACACAGAT | 0.00624
ACAAGAAA | 0.218
CACCCCGA | 0.134
AACGGAAA | 0.327
ACTCCGCC | 0.438
ACGGTCCT | -0.258
ACGTGGTG | -0.133

Sequence | PBM E-score
CGCTCCGC | 0.0358
ATGAGCTA | 0.0367
GTCCGAGA | 0.428
AAGTCCGT | 0.487
GAATGTCC | 0.282
ATGATCGC | -0.106
CTTTCGGC | 0.0219
GAATCGGA | 0.376
ATCGGAAG | 0.253
TATATACA | 0.316
AAATTTTA | 0.125
CAAGCCAA | -0.059
GACCGAAC | 0.0271
AAATGTAT | 0.304
CGGAGACC | 0.315
TCTTCTAA | 0.188
CAACCCCC | -0.266
GGACGTAA | -0.136
CCCCGGAA | 0.216
AAAACGGA | 0.244
CCTCGGCG | -0.0382
ACTTATAC | 0.264
GGCACTCA | -0.374
AATCTGTC | 0.133
GCCCGGGC | -0.0214

Sequence | PBM E-score
CTTCGCTA | -0.0699
GTCAAGAA | 0.108
AGAGTCCA | -0.0986
ATTTCTTA | 0.0841
ATTGTCCC | -0.108
GACTTATC | -0.0236
GCCCGAAC | -0.00475
CGAATATA | 0.231
ACCCTCTA | -0.245
TCGGAGAA | 0.436
ATTAACAC | 0.302
TAGTGCGA | -0.0645
CAAAGTTG | -0.0132
AACAAGTT | 0.132
ATCCGCGA | -0.0287
GTAACGCA | 0.021
AGAGCACA | -0.0607
ACATCGGT | -0.034
ATACGCTG | 0.025
GCCCGAAA | 0.111
CGTTATAA | 0.135
CCCTGGTA | -0.336
TATTCGGA | 0.352
TATATTGA | 0.332
CGCGACAC | 0.0583

Sequence | PBM E-score
ATCGACCC | 0.0935
AATTTAAG | 0.218
AGCGGACA | 0.107
AATTCCGG | 0.337
CCTCGGTA | -0.0533
CGTACTCA | 0.0162
GCGCCAGA | -0.088
GCTTCGGA | 0.324
ATTGAAAC | 0.184
ATAAATTA | 0.326
CGCTCCGA | 0.317
CGGGCCCG | 0.316
AAAAATAA | 0.326
ATACCGGC | -0.0331
GCATCGTA | -0.0143
CTATATAA | 0.158
GTCACGAC | -0.0628
CAGACGAC | -0.213
ATTCGGCG | -0.0582
AGTCGAAA | 0.115
CATTCGGC | -0.0155
AATTAATA | 0.327
CAGACTGC | -0.135
AGCTATCA | -0.0476
AACTTTAA | 0.325

Sequence | PBM E-score
GATACAAA | 0.112
ATCCGATC | 0.18
ACACGGAG | 0.409
ATGCACGG | -0.114
GGCCGGTA | 0.0132
CCTTCCGA | 0.134
ATTAATTG | 0.187
GACGCGTC | -0.325
AGATTAAT | 0.222
ATCATTAG | 0.0427
AGGAGGAG | -0.183
TACTCCAA | -0.0372
CATATGCG | -0.0808
CCGTTGGA | 0.0326
AGGATAAT | 0.113
ATCCGTAC | 0.178
GGAACTAC | -0.062
GCCTTGGA | -0.0418
GAATGATA | 0.259
ATTTTGCG | 0.193
CGATTTCA | 0.0969
CAGATGGG | -0.192
CTTAACAC | -0.122
TATATAGA | 0.278
ACTTGCCT | -0.0394

Sequence | PBM E-score
ACTGGACT | -0.107
GCTCGGAA | 0.165
CACTAATA | 0.213
CGGCGGTA | 0.14
TAACAGGA | 0.0331
GCCCATGA | -0.222
CTGACATC | 0.0186
ATCGGTAG | 0.0989
AAGAACTT | 0.183
CAGCTCCG | 0.461
GAAATTGC | -0.0449
AATATACT | 0.277
AGAACCTG | -0.0844
GTATAACA | 0.215
CATCTTCG | -0.0746
GAAACAAA | 0.321
GCCGAGCC | -0.0648
AACCCCGG | 0.438
AGGCCATG | -0.206
ATAAATAG | 0.295
TGAAAGCA | 0.148
CCTAGCCC | -0.128
GCTTCGAC | -0.218
TCCGTTAA | 0.326
GTTTCAAA | 0.212

Sequence | PBM E-score
TACTCGCA | 0.0383
AAAACTTG | 0.143
AGTAATAC | 0.133
AATTTATA | 0.276
GGACTTCA | 0.321
AAATGATC | 0.105
CGCCGATC | 0.137
AAGCGACC | 0.0829
AATAAATA | 0.374
CTTCGGAA | 0.335
CCCGTGCC | -0.126
GGGACCTA | 0.0551
CTCCGGCA | 0.423
GAATTTTA | 0.251
CGTCTCGA | -0.113
CACTCCTC | -0.176
GAGTCCGA | 0.476
TGTCTGAA | 0.0592
CGACTTGA | 0.06
ATACGGAG | 0.362
AAGTCGGA | 0.226
AATTCCGC | 0.192
CTCCGCCC | 0.217
CCCGACAA | 0.173
GGGACAAC | -0.231

Sequence | PBM E-score
GCTTAAGA | 0.00411
AGTGAATA | 0.177
ACCGGAGA | 0.43
TACCGGAA | 0.298
AATCGGAC | 0.338
GCCGTGTA | -0.196
AGGAAAGG | -0.294
ATGCCCCC | -0.387
ATTCGGAA | 0.262
CAGGCCTG | 0.0399
ATCCGGAG | 0.414
AGTTTATC | 0.17
CATATATC | -0.0165
GTGGCAGA | -0.253
AGCCCCAA | -0.358
AATCCGAC | 0.0553
CACAGTAC | -0.0582
CATTGATA | 0.139
AATGGATC | 0.0349
ATTATATC | 0.262
AAAACGCA | -0.0411
ATCGGACG | 0.0416
CAACCCGG | -0.157
GATGCTCC | 0.17
CTCCGAAG | 0.457

Sequence | PBM E-score
AGCCACCG | -0.122
AGCTAGGC | -0.232
ATCATACA | 0.314
GTCGCAAA | 0.131
ACTCCCGG | 0.174
CATGTGAC | -0.0811
CACCGATA | 0.04
AACAAGCG | -0.0413
CTCATCCA | -0.124
GCGGAGTA | 0.458
CAAGGAGA | 0.0606
GTCACCAA | -0.0973
ACACCTCG | -0.103
ATTTTACC | 0.352
CAGACTAG | -0.288
ACACTCCG | 0.438
CGATGTCC | 0.164
ACAAATAT | 0.339
AAACCCCC | -0.346
